# Measured values: the supplement of paper PMC12636033
# ± gives the standard deviation of the averaged measurements. The full ranking holds about 33,000 sequences; the median of “E-score (rank enrichment, -0.5 to 0.5)” is about -0.0075, and the highest 2% start at about 0.23. Many of the other results were omitted from the sample, so the highest values are more common in it than they were.
# System: WT Max(13-93) synthetic (M65Nle)
# Assay: PBM 8-mer E-score (E-score (rank enrichment, -0.5 to 0.5)); higher = stronger preferential binding
# Experimental: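 Protein binding microarray (universal PBM chip covering all 10-mers in fixed probe flanks) with chemically synthesized human Max(13-93) bHLH-LZ analogs (not full-length Max) bearing noncanonical residues (hArg, Tha, Aib, Nle at 65) and aromatic Cys staples. Read-out per 8-mer (and its reverse complement): E-score (rank-based enrichment, -0.5 to 0.5) and Z-score of median probe intensity.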
row,Sequence,PBM 8-mer E-score
1,CTTTCCGC,-0.00053 ± 0.0035
2,AACGTACG,0.157 ± 0.067
3,AACCACAC,0.173 ± 0.0082
4,TTGGACAA,0.137 ± 0.038
5,ATAACTAC,0.239 ± 0.077
6,TTATAAAA,0.215 ± 0.03
7,ATATGTTC,0.179 ± 0.0093
8,CCAGAGTC,-0.155 ± 0.0016
9,ATATTAAC,0.218 ± 0.013
10,AAACATAG,0.21 ± 0.031
11,CCACATGC,0.327 ± 0.06
12,CCAAAACC,0.0915 ± 0.13
13,ATAAAATA,0.244 ± 0.0078
14,AATATGTA,0.138 ± 0.069
15,TGCTGTAA,0.00145 ± 0.0042
16,GCGTGATA,0.157 ± 0.0055
17,GCGGCCGA,-0.21 ± 0.09
18,GCGTGGAC,0.122 ± 0.16
19,ATCATATG,0.233 ± 0.0053
20,CGGACGAG,-0.203 ± 0.017
21,CAGCGTGC,0.191 ± 0.014
22,TAAACAGA,0.128 ± 0.15
23,CACGCGCC,0.238 ± 0.013
24,AAGACACC,-0.137 ± 0.085
25,CCAGTGAA,-0.0413 ± 0.11

row,Sequence,PBM 8-mer E-score
1,AAGTGATC,0.00227 ± 0.17
2,GACATGTC,0.163 ± 0.042
3,AAATACGC,0.237 ± 0.027
4,ACTGTCCC,0.1452 ± 0.001
5,ATTTTGTA,0.237 ± 0.051
6,AGGTGGGA,0.0263 ± 0.046
7,ACCATGCT,0.277 ± 0.028
8,CTGATCCC,-0.00057 ± 0.1
9,CGGTGACA,-0.162 ± 0.13
10,CATTATCG,-0.0926 ± 0.0027
11,GTACACGA,0.246 ± 0.037
12,ACACGACT,0.123 ± 0.049
13,AAACTACC,0.0484 ± 0.067
14,AGTATAAT,0.259 ± 0.07
15,CGTTCATC,0.0464 ± 0.14
16,AAAGGTGT,0.103 ± 0.015
17,CAATCACG,0.274 ± 0.05
18,AACGTGTA,0.26 ± 0.0055
19,ATTCTAAG,0.0595 ± 0.006
20,ATTTAAAC,0.263 ± 0.046
21,TAATGGTA,0.0384 ± 0.1
22,CACGAGGG,0.1535 ± 0.0012
23,AATAAATA,0.168 ± 0.017
24,TACGATAA,0.194 ± 0.094
25,CAAAACAC,0.073 ± 0.066

row,Sequence,PBM 8-mer E-score
1,CTATGTGA,0.0181 ± 0.018
2,TGTCTAAA,0.127 ± 0.015
3,TGAATAAA,0.305 ± 0.013
4,ACAAGCCA,-0.0302 ± 0.081
5,CTGTCTGA,0.00168 ± 0.0099
6,TAGGCACA,0.0603 ± 0.0065
7,TCACGTAA,0.129 ± 0.01
8,ATCACCCC,0.117 ± 0.11
9,CCATTAGA,-0.222 ± 0.029
10,GAATAGGC,0.113 ± 0.015
11,CCGCCGAA,-0.156 ± 0.022
12,GGTTTAAC,0.0486 ± 0.048
13,ATGCATCG,0.0483 ± 0.15
14,ACAGTGTG,0.116 ± 0.011
15,CGTGCCCA,-0.00988 ± 0.079
16,ACTGTGTC,-0.00876 ± 0.03
17,CAAACAGC,0.244 ± 0.0038
18,GTATGAGA,0.109 ± 0.033
19,CATGGAAG,0.251 ± 0.028
20,ATATAAAG,0.138 ± 0.006
21,ACCGCGCT,-0.146 ± 0.012
22,GGGGACAC,-0.27 ± 0.018
23,AAGAACGA,0.129 ± 0.018
24,AAGACGGA,-0.127 ± 0.033
25,CTTATAGC,-0.0275 ± 0.032

row,Sequence,PBM 8-mer E-score
1,GGAAGTAA,0.238 ± 0.048
2,CACCACTA,0.129 ± 0.17
3,GAGATCAA,0.0454 ± 0.094
4,ATGTTATG,0.251 ± 0.084
5,CAGGCGAC,-0.124 ± 0.082
6,AATACGGT,-0.059 ± 0.026
7,ACGTGCTC,0.298 ± 0.013
8,AGCACATC,0.0162 ± 0.041
9,ACGCCCTC,0.0691 ± 0.11
10,ATTTGAAA,0.124 ± 0.0068
11,CATGCTCG,0.188 ± 0.038
12,AAATCCAT,0.2404 ± 0.0018
13,ACGCTACT,-0.103 ± 0.057
14,CCGTGCGC,0.0359 ± 0.14
15,AAAACACG,0.193 ± 0.049
16,GCATTACA,0.133 ± 0.049
17,AAACACGA,0.19 ± 0.11
18,ATAATACC,0.203 ± 0.026
19,CAACCACG,0.301 ± 0.041
20,GACCATCA,-0.057 ± 0.034
21,TGAAGTAA,0.119 ± 0.0048
22,CATAATTC,-0.0543 ± 0.0058
23,GACACCGC,-0.206 ± 0.08
24,AAGCGGGT,-0.0582 ± 0.061
25,CCTATACG,0.0369 ± 0.014

row,Sequence,PBM 8-mer E-score
1,GAATATAA,0.179 ± 0.022
2,ATATTAAA,0.24 ± 0.03
3,AAATTATG,0.127 ± 0.011
4,CCGTGCCC,-0.132 ± 0.18
5,TCGTGAAA,-0.119 ± 0.14
6,ATATTCAC,0.234 ± 0.022
7,ATGGTGCA,0.264 ± 0.074
8,AAAATGTG,0.205 ± 0.015
9,ACCACGCG,0.361 ± 0.016
10,ATTACTAC,0.264 ± 0.03
11,AATCCTGG,-0.171 ± 0.16
12,GTGGAGTA,-0.0124 ± 0.029
13,GACCCCGC,-0.0133 ± 0.0045
14,GGAATAAA,0.0114 ± 0.13
15,CCATGTCC,-0.0654 ± 0.065
16,CACACGCC,0.0838 ± 0.085
17,CTATTACC,-0.0563 ± 0.029
18,ATACCACA,0.159 ± 0.0088
19,AAAAATGA,0.2619 ± 0.0016
20,AAAACAAG,0.122 ± 0.18
21,CTACGTGA,-0.0378 ± 0.094
22,ATTGTCTA,0.26 ± 0.005
23,GCAAAGGA,0.00898 ± 0.011
24,ACCTATCT,0.211 ± 0.065
25,CATGTGAC,0.3772 ± 0.0032

row,Sequence,PBM 8-mer E-score
1,GTTCATTA,0.113 ± 0.06
2,CGCAAGCA,0.1148 ± 0.001
3,GCATGCAA,0.257 ± 0.029
4,CCATGGGG,-0.138 ± 0.011
5,ACGCGTAT,0.108 ± 0.0066
6,TATTAGCA,0.103 ± 0.035
7,CCGACCAG,-0.175 ± 0.0087
8,CAGTAACG,-0.0368 ± 0.021
9,CGTTCGAC,-0.123 ± 0.034
10,ACGCATCC,0.00574 ± 0.012
11,CGTATGGA,-0.00324 ± 0.07
12,TTAAATAA,0.12 ± 0.035
13,AACATACT,0.0867 ± 0.12
14,CGCGGTTA,-0.0113 ± 0.021
15,AAATGGTG,-0.0479 ± 0.077
16,CGTGTGCA,0.3 ± 0.047
17,GTCAGCTA,-0.148 ± 0.085
18,ACGCCAGC,-0.269 ± 0.085
19,ATAATATG,0.2169 ± 0.00097
20,CACGCGGA,0.351 ± 0.014
21,CCGCTTCG,-0.0665 ± 0.16
22,CACCTTCA,-0.109 ± 0.0089
23,GCACGTAC,0.0338 ± 0.094
24,TCAAAGGA,0.0761 ± 0.07
25,TGCATGCA,0.201 ± 0.039

row,Sequence,PBM 8-mer E-score
1,CCCTCCCA,0.262 ± 0.0086
2,AGCATGTC,0.157 ± 0.0017
3,AACGTGCC,0.0848 ± 0.0026
4,CGCCACGA,-0.137 ± 0.15
5,AAATATTA,0.219 ± 0.04
6,GCACATGA,0.175 ± 0.065
7,ACATGCCT,0.219 ± 0.077
8,GGCGCCAC,-0.0393 ± 0.073
9,CTTGCCCC,-0.0869 ± 0.1
10,AGGCGTCC,-0.0473 ± 0.0037
11,TTAGAGAA,-0.00786 ± 0.18
12,ACCACGTA,0.0522 ± 0.0021
13,TATTTGAA,0.0846 ± 0.018
14,CAAAACCA,0.0992 ± 0.086
15,CACATCCG,-0.176 ± 0.045
16,GCATATGA,0.138 ± 0.034
17,TTGATAAA,0.25 ± 0.021
18,GTACGCAA,-0.00199 ± 0.077
19,ACAGTATC,0.235 ± 0.0095
20,AGGGCGTA,0.122 ± 0.028
21,CAGAATAG,0.0142 ± 0.048
22,GCCTCGAA,-0.199 ± 0.015
